Results from PubChem BioAssay (NCATS).
“And” between values parts separate entries of the source, which are not always exact repeats. Equal entries are not always repeated. Results filed as inconclusive are left out. Entries that show only a call come without a potency. The source made the active and inactive calls. Unless noted, calls come from the whole dose curve.

Legend:
[1] = qHTS for Inhibitors of the Functional Ribonucleoprotein Complex (vRNP) of Lassa (LASV) Arenavirus: LASV Primary Screen - GLuc reporter signal (AID 1347082; calls by dose curve; tested in HEK293 reporter line; note: nearly all actives have a fitted effect of over 60% in size)
[2] = Confirmatory qHTS to identify inhibitors of SARS-CoV-2 cell entry (AID 1645844); note: potency is the fitted concentration of half-maximal effect; nearly all actives have a fitted effect of over 45% in size
How it was run: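 Using stable human ACE2 Expi293F cells, compounds preincubated 1 hr before spike pseudoparticle infection; luciferase signal after 48 hr at 37C, 5% CO2, normalised to spike PP and no-fusion-protein PP wells.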

[3] = Primary qHTS to identify inhibitors of SARS-CoV-2 cell entry (AID 1645846); settings: activity change, negative = inhibition: at 57.1 µM (top of the series) unless noted; note: nearly all actives have a fitted effect of over 45% in size; note: potency is the fitted concentration of half-maximal effect
How it was run: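 Using luciferase-reporting pseudoviruses carrying Wuhan-Hu-1 spike, the screen tracks entry into stably ACE2-expressing cells over 48 hr. Activity is expressed relative to spike particles versus particles lacking any fusion protein.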

[4] = VSVG counterscreen qHTS to identify inhibitors of SARS-CoV-2 cell entry (AID 1645847); note: potency is the fitted concentration of half-maximal effect; nearly all actives have a fitted effect of over 65% in size
How it was run: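 Entry of VSV-G pseudotyped particles into human ACE2-expressing HEK293 cells was measured by luciferase luminescence 48 h after infection, with compound added 1 h beforehand.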

[5] = Inducers of the Endoplasmic Reticulum Stress Response (ERSR) in human glioma: Validation (AID 504836; active = well fitted curve in the direction sought with a large enough effect; an effect the other way counts as inactive or inconclusive)
How it was run: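 Stably transfected U87-MG human glioma cells carrying a GRP78-based luminescent sensor were seeded at 1000 cells/well, pin-dosed with compounds and incubated 16 h. Luciferase reagent was then added, and end-point luminescence was read after 10 min at room temperature.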

[6] = target: Nucleoprotein (Lymphocytic choriomeningitis virus (strain Armstrong)) (UniProt P09992); assay: qHTS for Inhibitors of the Functional Ribonucleoprotein Complex (vRNP) of Lymphocytic Choriomeningitis Arenaviruses (LCMV): LCMV Primary Screen - GLuc reporter signal (AID 1347086); note: nearly all actives have a fitted effect of over 70% in size
[7] = Validation screen for inhibitors of Lassa infection (AID 463096)
[8] = Primary qHTS for Huh7 cytotoxicity: counterscreen for inhibitors of MERS-S pseudotyped particle cell entry (AID 1479147); settings: outcome: dose series up to 57.1 µM unless noted
[9] = Primary qHTS for inhibitors of MERS-S pseudo-typed particle cell entry (AID 1479149); note: nearly all actives have a fitted effect of over 60% in size
[10] = Primary qHTS for Vero E6 cytotoxicity: counterscreen for inhibitors of SARS-S pseudo-typed particle cell entry (AID 1479150); settings: outcome: dose series up to 57.1 µM unless noted
[11] = Cytotoxicity counterscreen for inhibitors of SARS-CoV-2 cell entry (AID 1645845); note: nearly all actives have a fitted effect of over 50% in size
How it was run: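 After a 15 min room-temperature ATPLite 1step step, luminescence reflected ATP remaining in HEK293-ACE2 cells exposed to compound for 1 h plus 48 h at 37 C, with percent activity set by cell and no-cell controls.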

[12] = system: Zika virus NS2B-NS3 protease; assay: Primary screen GU AMC qHTS for Zika virus inhibitors (AID 1347154; active = well fitted curve in the direction sought with a large enough effect; an effect the other way counts as inactive or inconclusive; note: nearly all actives have a fitted effect of over 70% in size)
How it was run: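 Unlinked Zika NS2B hydrophilic domain/NS3 protease domain noncovalent complex (25 nM final) in 10 mM Tris-HCl pH 8.0, 0.01% Tween 20, with AMC peptide substrate. Fluorescence (ex 340, em 450 nm) change over 15 min, room temperature; percent inhibition fitted to 4-parameter Hill equation.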

[13] = target: Catechol O-methyltransferase (Homo sapiens) (UniProt P21964); assay: Confirmatory Screen for Target Class Profiling of Small Molecule Inhibitors of Methyltransferases (AID 1745852); settings: MTase-Glo luminescence, SAH detection, recombinant enzyme; measured here: COMT max response; stronger effect = lower value
[14] = target: Guanidinoacetate N-methyltransferase (Homo sapiens) (UniProt Q14353); assay: as above; settings: activity change, negative = inhibition: at 57.3 µM (top of the series) unless noted
[15] = target: Nicotinamide N-methyltransferase (Homo sapiens) (UniProt P40261); assay: as above; settings: MTase-Glo luminescence, SAH detection, recombinant enzyme; measured here: NNMT max response; stronger effect = lower value
[16] = target: Phenylethanolamine N-methyltransferase (Homo sapiens) (UniProt P11086); assay: as above; settings: MTase-Glo luminescence, SAH detection, recombinant enzyme; measured here: PNMT max response; stronger effect = lower value
[17] = target: Glutathione peroxidase 1 (Homo sapiens) (UniProt P07203); assay: Primary qHTS Assay for Inhibitors of Recombinant Selenoprotein Glutathione Peroxidase 1 (GPX1) (AID 1845191; active = well fitted curve in the direction sought with a large enough effect; an effect the other way counts as inactive or inconclusive; note: nearly all actives have a fitted effect of over 65% in size)
How it was run: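 GPX1 10 nM, GR 100 nM, GSH 1 mM, NADPH 0.5 mM, CHP 0.5 mM (final). 30-min cpd preincubation, RT. Ex340/Em450 read t=0, t=15 min.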

[18] = target: Nuclear receptor subfamily 1 group I member 3 (Homo sapiens) (UniProt Q14994); assay: Primary qHTS for antagonist of constitutive androstane receptor (CAR) against the NCATS DSHEA and TCM libraries (AID 1794836; active = well fitted curve in the direction sought with a large enough effect; an effect the other way counts as inactive or inconclusive)
How it was run: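 HepG2 cells stably carrying hCAR and a CYP2B6 luciferase reporter (2,500 cells/well) attached for 5 h, then received compounds with 48 uM CITCO for 24 h at 37C. ONE-Glo luminescence read antagonism; CellTiter-Fluor (405/540 nm) gave viability.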

[19] = Confirmatory qHTS for VERO E6 Cytotoxicity Assay: Counterscreen for SARS-CoV-2 CPE Assay (AID 1508605); note: nearly all actives have a fitted effect of over 60% in size

Nucleoprotein (Lymphocytic choriomeningitis virus (strain Armstrong)), sequence (P09992 whole entry, looked up): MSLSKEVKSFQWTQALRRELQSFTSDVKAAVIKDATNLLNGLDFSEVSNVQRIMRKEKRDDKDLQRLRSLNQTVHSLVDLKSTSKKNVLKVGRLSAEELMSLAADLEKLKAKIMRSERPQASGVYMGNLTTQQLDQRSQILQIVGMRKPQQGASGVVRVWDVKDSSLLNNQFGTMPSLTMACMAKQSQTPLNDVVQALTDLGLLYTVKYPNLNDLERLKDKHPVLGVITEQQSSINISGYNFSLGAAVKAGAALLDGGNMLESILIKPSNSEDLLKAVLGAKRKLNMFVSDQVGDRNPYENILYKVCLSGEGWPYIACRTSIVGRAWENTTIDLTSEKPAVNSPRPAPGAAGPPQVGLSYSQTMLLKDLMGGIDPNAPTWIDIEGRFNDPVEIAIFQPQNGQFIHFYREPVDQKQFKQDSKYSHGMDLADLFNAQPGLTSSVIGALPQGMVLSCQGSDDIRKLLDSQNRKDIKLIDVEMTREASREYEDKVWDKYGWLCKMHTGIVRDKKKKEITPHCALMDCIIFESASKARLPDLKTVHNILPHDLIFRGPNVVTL
Catechol O-methyltransferase (Homo sapiens), sequence (P21964 whole entry, looked up): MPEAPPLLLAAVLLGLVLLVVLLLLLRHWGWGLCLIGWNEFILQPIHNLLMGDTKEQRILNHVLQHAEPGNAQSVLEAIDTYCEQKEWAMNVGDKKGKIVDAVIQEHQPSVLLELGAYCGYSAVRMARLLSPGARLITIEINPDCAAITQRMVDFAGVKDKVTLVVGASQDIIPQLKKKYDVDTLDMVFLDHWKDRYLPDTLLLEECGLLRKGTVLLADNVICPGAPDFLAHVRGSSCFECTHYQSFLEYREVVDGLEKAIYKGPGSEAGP
Nuclear receptor subfamily 1 group I member 3 (Homo sapiens), sequence (Q14994 whole entry, looked up): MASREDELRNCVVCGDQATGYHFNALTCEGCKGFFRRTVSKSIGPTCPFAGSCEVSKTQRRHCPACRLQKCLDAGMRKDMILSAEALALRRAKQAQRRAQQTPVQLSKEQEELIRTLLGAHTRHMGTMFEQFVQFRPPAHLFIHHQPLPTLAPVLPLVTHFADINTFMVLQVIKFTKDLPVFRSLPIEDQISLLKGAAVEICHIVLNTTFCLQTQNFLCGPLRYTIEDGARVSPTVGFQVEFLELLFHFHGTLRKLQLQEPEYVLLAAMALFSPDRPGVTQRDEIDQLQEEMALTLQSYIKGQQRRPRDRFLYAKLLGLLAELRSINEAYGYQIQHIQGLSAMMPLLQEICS
Glutathione peroxidase 1 (Homo sapiens), sequence (P07203 whole entry, looked up): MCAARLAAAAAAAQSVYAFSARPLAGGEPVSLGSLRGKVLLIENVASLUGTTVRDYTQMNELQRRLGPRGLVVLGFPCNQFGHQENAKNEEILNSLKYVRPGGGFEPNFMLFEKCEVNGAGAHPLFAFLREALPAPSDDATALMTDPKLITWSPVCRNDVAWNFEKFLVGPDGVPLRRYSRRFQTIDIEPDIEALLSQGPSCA
Nicotinamide N-methyltransferase (Homo sapiens), sequence (P40261 whole entry, looked up): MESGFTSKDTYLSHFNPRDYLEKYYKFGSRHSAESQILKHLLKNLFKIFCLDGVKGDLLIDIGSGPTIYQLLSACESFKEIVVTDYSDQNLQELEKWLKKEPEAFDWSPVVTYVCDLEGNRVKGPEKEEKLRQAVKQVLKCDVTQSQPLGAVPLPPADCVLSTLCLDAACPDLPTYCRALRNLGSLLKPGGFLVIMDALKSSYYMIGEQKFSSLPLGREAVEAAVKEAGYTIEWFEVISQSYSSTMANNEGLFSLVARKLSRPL
Phenylethanolamine N-methyltransferase (Homo sapiens), sequence (P11086 whole entry, looked up): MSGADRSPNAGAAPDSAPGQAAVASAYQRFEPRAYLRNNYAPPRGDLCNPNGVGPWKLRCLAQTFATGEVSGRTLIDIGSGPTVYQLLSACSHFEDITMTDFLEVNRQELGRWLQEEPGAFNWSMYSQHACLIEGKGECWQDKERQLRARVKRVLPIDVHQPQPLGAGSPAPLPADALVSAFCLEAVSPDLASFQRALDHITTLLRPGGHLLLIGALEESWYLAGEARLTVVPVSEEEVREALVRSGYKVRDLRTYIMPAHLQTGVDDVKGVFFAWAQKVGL

With CN1c2ccccc2C(=O)N2CCc3c([nH]c4ccccc34)C21 (configuration not stated) as the compound, how does the Potency [1] read?
Its Potency is “inactive”.

What about the Potency [2] of the same compound?
The Potency was 6.81 µM (active).

What about the Potency [3] of the same compound?
The Potency was 6.31 µM (active).

And the Potency [4]?
Its Potency is 3.83 µM (active).

Which outcome [5] does the source give for Brc1c(Br)c(Br)c2[nH]cnc2c1Br here?
Its outcome is “inactive”.

What about the Potency [1] of the same compound?
Its Potency is “inactive”.

And the Potency [6]?
The Potency was “inactive”.

With CC(=O)O[C@H]1C(=O)[C@@]2(C)C([C@H](OC(=O)c3ccccc3)[C@]3(O)C[C@H](OC(=O)[C@H](O)[C@@H](NC(=O)c4ccccc4)c4ccccc4)C(C)=C1C3(C)C)[C@]1(OC(C)=O)CO[C@@H]1C[C@@H]2O (some centres not stated) as the compound, how does the Potency [7] read?
The Potency was “inactive”.

And the outcome [5]?
The outcome was “inactive”.

What about the Potency [1] of the same compound?
Its Potency is “inactive”.

What about the Potency [6] of the same compound?
Its Potency is “inactive”.

And the outcome [8]?
The outcome was “inactive”.

What about the Potency [9] of the same compound?
Its Potency is “inactive”.

What about the outcome [10] of the same compound?
The outcome was “inactive”.

And the Potency [2]?
Its Potency is 0.0429 µM (active).

What about the Potency [11] of the same compound?
Its Potency is “inactive”.

What about the activity change, negative = inhibition [3] of the same compound?
The activity change, negative = inhibition was -37.1% and -87.7%.

What about the Potency [4] of the same compound?
Its Potency is 0.0681 µM (active).

Which Potency [1] does the source give for O=C1NC(=O)c2c1c1c3ccccc3[nH]c1c1[nH]c3ccccc3c21 here?
The Potency was “inactive”.

And the Potency [12]?
The Potency was “inactive”.

What about the activity [13] of the same compound?
Its activity is -2.49%.

And the Potency [14]?
Its Potency is “inactive”.

What about the activity [15] of the same compound?
The activity was -2.73%.

And the activity [16]?
Its activity is -3.39%.

And the Potency [17]?
The Potency was “inactive”.

For COc1cc(C(C)C)c(Oc2cnc(NC(CO)CO)nc2N)cc1I, which Potency [1] is on record?
Its Potency is “inactive”.

What about the Potency [6] of the same compound?
Its Potency is “inactive”.

What about the Potency [11] of the same compound?
Its Potency is “inactive”.

And the Potency [3]?
Its Potency is “inactive”.

For O=c1cccc2c1c1cc[nH]c3ccc(=O)n2c31, which Potency [1] is on record?
The Potency was “inactive”.

What about the Potency [6] of the same compound?
The Potency was “inactive”.

With c1ccc(-c2oc3ncnc(NC[C@@H]4CCCO4)c3c2-c2ccccc2)cc1 as the compound, how does the Potency [1] read?
The Potency was “inactive”.

What about the Potency [6] of the same compound?
The Potency was “inactive”.

What about the activity change, negative = inhibition [3] of the same compound?
Its activity change, negative = inhibition is -93.9%.

For O=C(/C=C/c1ccc(O)c(O)c1)OC(Cc1ccc(O)c(O)c1)C(=O)O (configuration not stated), which Potency [1] is on record?
Its Potency is “inactive”.

What about the Potency [6] of the same compound?
The Potency was “inactive”.

And the Potency [18]?
Its Potency is “inactive”.

What does the source list for CN[C@@H](C)[C@H]1[C@H](O)C[C@@]2(C)[C@@H]3CC[C@H]4C(C)(C)[C@@H](NC)CC[C@@]45C[C@@]35CC[C@]12C?
Potency [1]: inactive; Potency [6]: inactive; Potency [19]: inactive; outcome [11]: inactive [at 11.3 µM]

With O=C1NCc2c1c1c3ccccc3[nH]c1c1[nH]c3ccccc3c21 as the compound, how does the Potency [1] read?
Its Potency is “inactive”.

And the Potency [6]?
The Potency was “inactive”.

Which results are given for O=C(CCCCCCC(=O)Nc1ccc([C@H]2O[C@@H](CSc3nc(-c4ccccc4)c(-c4ccccc4)o3)C[C@@H](c3ccc(CO)cc3)O2)cc1)NO?
Potency [1]: inactive; Potency [6]: inactive; outcome [11]: inactive [at 11.3 µM]; activity change, negative = inhibition [3]: 1.44% [at 11.3 µM]
